In the library only some 3.1% were active in any assay of this set; here they are far more common.
TSHR antagonist: blocks TSH signaling through the human TSH receptor; P16473; TSHR-expressing cells, TSH-stimulated cAMP HTRF, 2 h; hits give low values; activity change, negative = inhibition, % at 11.5 µM; 330,000 tested, 0.2% active;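 active = activity change below a set negative limit, meaning inhibition stronger than a set level, cut at about -70% in these data; inconclusive = activity change between two set negative limits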
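Inhibition of cAMP made by TSHR-expressing cells under TSH stimulation (4nM final, EC80; 2 h, 37 deg C) is quantified with a one-step lysis HTRF kit, anti-cAMP cryptate versus cAMP-d2.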
PLK1 PBD inh: PLK1 (human) polo-box domain binding inhibition; P53350; Potency, µM, hits mostly inhibitors; Plk1 PBD binding of FITC phosphopeptide, fluorescence polarization; AID 720504; 360,000 tested, 2.8% active; note: series mostly up to about 57 µM; nearly all actives have a fitted effect of over 65% in size
PTAP TSG101 blk: blocks PTAP/TSG101 interaction to inhibit HIV-1 budding; Fluorescence polarization, FITC-PTAP peptide / Tsg101 binding; Potency, µM (highest dose often 115 µM), usual class: inhibitors; 340,000 tested, under 10 active; active = well fitted inhibition curve with a large enough effect in the main read-out, with a control signal flat, not every such curve was filed as active; inconclusive = small, poorly fitted or top-dose-only effect, or effect the other way, or a change in a side signal; inactive = no such curve, though single readings can be large or run the other way
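Fluorescence polarization binding of Tsg101 binding domain (10 uM final) to FITC-labeled PTAP peptide (50 nM final) in HEPES pH 7.5 buffer with NaCl, Tween 20, EDTA, TCEP. Compounds added before peptide; binding 20 min at RT.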
uPA surface inh: cell surface uPA generation inhibition; cell surface uPA generation assay, qHTS; Potency, µM (top dose mostly 38.3 µM), actives largely listed as inhibitors; 330,000 tested, 0.31% active; AID 540303; active = well fitted inhibition curve with a large enough effect; inconclusive = small, poorly fitted or top-dose-only effect; inactive = no such curve, though single readings can be large or run the other way; tested in mouse RAW 264.7 cells; note: nearly all actives have a fitted effect of over 55% in size
VDR inh: inhibitors of human vitamin D receptor; 400,000 tested, 0.93% active; AID 504847; VDR-SRC2-3 peptide fluorescence polarization, 2 h; Potency, µM, hits mostly inhibitors; P11473
Target sequence (P11473 whole entry, looked up): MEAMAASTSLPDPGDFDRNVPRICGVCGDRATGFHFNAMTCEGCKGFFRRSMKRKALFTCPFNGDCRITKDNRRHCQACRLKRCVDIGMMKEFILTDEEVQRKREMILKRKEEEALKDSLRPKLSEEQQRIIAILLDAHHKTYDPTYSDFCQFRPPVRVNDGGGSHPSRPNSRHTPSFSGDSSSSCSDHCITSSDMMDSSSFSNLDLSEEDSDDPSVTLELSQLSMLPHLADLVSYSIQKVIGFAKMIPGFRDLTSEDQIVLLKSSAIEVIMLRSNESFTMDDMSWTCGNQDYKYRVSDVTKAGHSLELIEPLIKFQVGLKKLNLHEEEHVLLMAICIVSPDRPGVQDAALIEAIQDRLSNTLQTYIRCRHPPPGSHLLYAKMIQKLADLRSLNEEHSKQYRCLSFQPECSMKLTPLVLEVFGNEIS
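Fluorescence polarization assay of small-molecule disruption of VDR binding to coregulator peptide SRC2-3. Compounds and controls pin-transferred, then read after 2 h incubation at ambient room temperature.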
Numbers stand for hits. Unless noted, calls come from the whole dose curve; as a rule, active = well fitted curve in the direction sought with a large enough effect; inconclusive = small, poorly fitted or top-dose-only effect, or another doubt; inactive = no such curve, though single readings can be large; an effect the other way counts as inactive or inconclusive.

Screening O=C(Nc1ccc(C(=O)O)cc1)/C(=C\c1ccco1)NC(=O)c1ccc(Br)o1 returned TSHR antagonist inactive, PLK1 PBD inh 29.9µM, PTAP TSG101 blk inactive and VDR inh inactive.
For CCc1ccc(Nc2nc(N3CCOCC3)nc(N3CCOCC3)n2)cc1 the results were TSHR antagonist inactive, PLK1 PBD inh inactive, PTAP TSG101 blk inactive, uPA surface inh inactive and VDR inh inactive.
Screening CC(C(=O)NC1CCCCC1)N1CCN(C)CC1 (stereo not drawn) returned TSHR antagonist inactive, PLK1 PBD inh 30µM, PTAP TSG101 blk inactive, uPA surface inh inactive and VDR inh inactive.
For Cc1cc(C)n(-c2cc(Cl)ccc2[N+](=O)[O-])n1 the results were TSHR antagonist inactive, PLK1 PBD inh 27µM, PTAP TSG101 blk inactive, uPA surface inh inactive and VDR inh inactive.
`CCCc1cc(C(=O)Nc2sc(C(C)=O)c(C)c2C(=O)OCC)no1` gave TSHR antagonist inactive, PLK1 PBD inh inconclusive, PTAP TSG101 blk inactive, uPA surface inh inactive and VDR inh inactive.
For N#Cc1c(NC(=O)c2ccccc2Cl)n(Cc2ccccc2)c2nc3ccccc3nc12 the results were TSHR antagonist inactive, PLK1 PBD inh 15µM, PTAP TSG101 blk inactive, uPA surface inh inactive and VDR inh inconclusive.
Screening CCN(CC)S(=O)(=O)c1ccc(C(=O)Nc2ccc(Cc3ccncc3)cc2)cc1 returned TSHR antagonist inactive, PLK1 PBD inh inactive, PTAP TSG101 blk inactive, uPA surface inh inactive and VDR inh inactive.
Screening Fc1cc(F)cc(-c2oncc2-c2nnnn2-c2ccccc2)c1 returned TSHR antagonist inactive, PLK1 PBD inh inconclusive, PTAP TSG101 blk inactive, uPA surface inh inactive and VDR inh inactive.
Screening COc1cc(C(=O)NCC(=O)N2CCN(S(=O)(=O)c3cc(C)ccc3C)CC2)cc(OC)c1OC returned TSHR antagonist inactive, PLK1 PBD inh inactive, PTAP TSG101 blk inactive, uPA surface inh 2.2µM and VDR inh inactive.
COc1ccc(Br)cc1/C=N/NC(=O)CN1CCCCC1 was read as TSHR antagonist -122, PLK1 PBD inh inactive, PTAP TSG101 blk inactive, uPA surface inh inactive and VDR inh inactive.
For COc1ccc(S(=O)(=O)N2C[C@H]3CON(C)[C@H]3C[C@H]2c2ccc(-c3cc4ccccc4o3)cc2)cc1 the results were PLK1 PBD inh inactive.
Screening CC(=O)Nc1ccc(-c2csc(N3CCC(C(N)=O)CC3)n2)cc1 returned TSHR antagonist inactive.
For Cc1ccc(S(=O)(=O)Cc2ccc(C(=O)N3CCN(c4cccc(C)c4C)CC3)o2)cc1 the results were TSHR antagonist inactive, PLK1 PBD inh inactive, PTAP TSG101 blk inactive, uPA surface inh 0.891µM and VDR inh inactive.
For Cc1ccc(NC(=O)C2CCN(c3nn4c(=O)cc(C)nc4s3)CC2)cc1 the results were VDR inh inactive.
`Fc1ccccc1C1CC(c2ccco2)=Nc2ccccc2S1` (stereo not drawn) gave TSHR antagonist inactive, PLK1 PBD inh inactive, PTAP TSG101 blk inactive, uPA surface inh inconclusive and VDR inh 79.4µM.
CCC(C(=O)O)N1C(=O)/C(=C/C(C)=C/c2ccccc2)SC1=S (stereo not drawn) was read as TSHR antagonist inactive, PLK1 PBD inh 24µM, PTAP TSG101 blk inactive, uPA surface inh inactive and VDR inh inconclusive.
Screening Cc1cccc(-c2nnc(SCC#N)n2-c2cccc(Cl)c2)c1 returned TSHR antagonist inactive, PLK1 PBD inh inactive, PTAP TSG101 blk inactive, uPA surface inh inactive and VDR inh inactive.
CCOCc1nnc(NC(=O)COc2ccc3c(c2)OCO3)s1 was read as TSHR antagonist inactive, PLK1 PBD inh inactive, PTAP TSG101 blk inactive, uPA surface inh inactive and VDR inh inactive.
COc1ccc(-c2c(C)n([O-])c(C)c(C)[n+]2=O)cc1 was read as TSHR antagonist inactive, PLK1 PBD inh 24µM, PTAP TSG101 blk inactive, uPA surface inh inactive and VDR inh inactive.
Screening CCCCn1c(NC(=O)c2ccccc2Cl)c(C#N)c2nc3ccccc3nc21 returned TSHR antagonist inactive, PLK1 PBD inh 26.7µM, PTAP TSG101 blk inactive, uPA surface inh inactive and VDR inh 44.7µM.
Screening COc1ccc(S(=O)(=O)Cc2ccc(C(=O)O)o2)cc1 returned TSHR antagonist inactive, PLK1 PBD inh inactive, PTAP TSG101 blk inactive, uPA surface inh inactive and VDR inh inactive.
Nc1cc(-c2ccncc2)c[nH]c1=O was read as TSHR antagonist inactive, PLK1 PBD inh 29.9µM, PTAP TSG101 blk inactive, uPA surface inh inactive and VDR inh 20µM.
Screening COc1cc(/C=C2/C(=O)N(c3ccc(Br)cc3)N=C2C)cc([N+](=O)[O-])c1O returned TSHR antagonist inactive.

Screening data (PubChem BioAssay)
